Calls of active or inactive are those of the source.
What was measured:
[1] = small molecules captured by biotinylated probe aFSTL3 – biochemical, small-molecule microarray, fluorescence 635/667, stem cell growth factor project, primary screen (AID 1064); conditions: higher = more signal;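 also: measures binding of the biotinylated anti-FSTL3 antibody to printed compounds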
[2] = binders from COS7 lysate, DM2A8 probe, primary screen, torsin A project, cell lysate, small-molecule microarray, fluorescence 635/667 (AID 1065); conditions: higher = more signal, COS7 lysate expressing mutant human TOR1A
[3] = small molecules captured by biotinylated probe aFGF2 – biochemical, small-molecule microarray, fluorescence 635/667, stem cell growth factor project, primary screen (AID 1067); conditions: higher = more signal;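 also: measures binding of biotinylated aFGF2 protein to printed compounds on slides; z-score merges feature fluorescence and signal-to-noise across triplicate slides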
[4] = small molecules captured by biotinylated probe aFGF10 – biochemical, small-molecule microarray, fluorescence 635/667, stem cell growth factor project, primary screen (AID 1071); conditions: higher = more signal;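 also: score merges 667 nm spot intensity and signal to noise from triplicate slides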
[5] = biological target: Neurogenic locus notch homolog protein 2 (Homo sapiens) (UniProt Q04721); experiment: small molecules binding Notch2 protein – biochemical, small-molecule microarray, 635 nm fluorescence, stem cell growth factors, primary screen (AID 1073); conditions: higher = more signal
[6] = biological target: Pro-neuregulin-1, membrane-bound isoform (Homo sapiens) (UniProt Q02297); experiment: small molecules binding neuregulin-1 protein – biochemical, small-molecule microarray, fluorescence 635/667, psychiatric disease protein project, primary screen (AID 1075); conditions: NRG1 binding, 635 nm fluorescence, higher = more signal;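 also: score combines 667 nm spot fluorescence with signal to noise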
[7] = test system: Neuregulin-1 EGF-like domain; experiment: small molecules binding NRG1 EGF domain – biochemical, small-molecule microarray, 635 nm fluorescence, primary screen (AID 1081); conditions: higher = more signal;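 also: binding of the protein to compounds printed on small-molecule microarray slides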
[8] = FRG1 expression reporter modulators in myotubes – cell-based, C2C12 myotubes, firefly/Renilla luciferase, luminescence, FRG1 inhibition for FSHD, primary screen (AID 1084); conditions: FRG1 promoter luciferase, higher = more signal, called active from +8 up or from −8 down
[9] = small molecules captured by biotinylated probe aFST – biochemical, small-molecule microarray, fluorescence 635/667, stem cell growth factor project, primary screen (AID 1086); conditions: higher = more signal;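 also: score merges 667 nm fluorescence with signal-to-noise of each printed compound spot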
[10] = binders of probe aHhip on microarray, primary screen, stem cell growth factor project, biochemical, small-molecule microarray, fluorescence 635/667 (AID 1087); conditions: higher = more signal;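 also: score merges spot fluorescence at 667nm with spot signal to noise ratio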

Neurogenic locus notch homolog protein 2 (Homo sapiens), sequence (Q04721 whole entry, looked up, canonical isoform): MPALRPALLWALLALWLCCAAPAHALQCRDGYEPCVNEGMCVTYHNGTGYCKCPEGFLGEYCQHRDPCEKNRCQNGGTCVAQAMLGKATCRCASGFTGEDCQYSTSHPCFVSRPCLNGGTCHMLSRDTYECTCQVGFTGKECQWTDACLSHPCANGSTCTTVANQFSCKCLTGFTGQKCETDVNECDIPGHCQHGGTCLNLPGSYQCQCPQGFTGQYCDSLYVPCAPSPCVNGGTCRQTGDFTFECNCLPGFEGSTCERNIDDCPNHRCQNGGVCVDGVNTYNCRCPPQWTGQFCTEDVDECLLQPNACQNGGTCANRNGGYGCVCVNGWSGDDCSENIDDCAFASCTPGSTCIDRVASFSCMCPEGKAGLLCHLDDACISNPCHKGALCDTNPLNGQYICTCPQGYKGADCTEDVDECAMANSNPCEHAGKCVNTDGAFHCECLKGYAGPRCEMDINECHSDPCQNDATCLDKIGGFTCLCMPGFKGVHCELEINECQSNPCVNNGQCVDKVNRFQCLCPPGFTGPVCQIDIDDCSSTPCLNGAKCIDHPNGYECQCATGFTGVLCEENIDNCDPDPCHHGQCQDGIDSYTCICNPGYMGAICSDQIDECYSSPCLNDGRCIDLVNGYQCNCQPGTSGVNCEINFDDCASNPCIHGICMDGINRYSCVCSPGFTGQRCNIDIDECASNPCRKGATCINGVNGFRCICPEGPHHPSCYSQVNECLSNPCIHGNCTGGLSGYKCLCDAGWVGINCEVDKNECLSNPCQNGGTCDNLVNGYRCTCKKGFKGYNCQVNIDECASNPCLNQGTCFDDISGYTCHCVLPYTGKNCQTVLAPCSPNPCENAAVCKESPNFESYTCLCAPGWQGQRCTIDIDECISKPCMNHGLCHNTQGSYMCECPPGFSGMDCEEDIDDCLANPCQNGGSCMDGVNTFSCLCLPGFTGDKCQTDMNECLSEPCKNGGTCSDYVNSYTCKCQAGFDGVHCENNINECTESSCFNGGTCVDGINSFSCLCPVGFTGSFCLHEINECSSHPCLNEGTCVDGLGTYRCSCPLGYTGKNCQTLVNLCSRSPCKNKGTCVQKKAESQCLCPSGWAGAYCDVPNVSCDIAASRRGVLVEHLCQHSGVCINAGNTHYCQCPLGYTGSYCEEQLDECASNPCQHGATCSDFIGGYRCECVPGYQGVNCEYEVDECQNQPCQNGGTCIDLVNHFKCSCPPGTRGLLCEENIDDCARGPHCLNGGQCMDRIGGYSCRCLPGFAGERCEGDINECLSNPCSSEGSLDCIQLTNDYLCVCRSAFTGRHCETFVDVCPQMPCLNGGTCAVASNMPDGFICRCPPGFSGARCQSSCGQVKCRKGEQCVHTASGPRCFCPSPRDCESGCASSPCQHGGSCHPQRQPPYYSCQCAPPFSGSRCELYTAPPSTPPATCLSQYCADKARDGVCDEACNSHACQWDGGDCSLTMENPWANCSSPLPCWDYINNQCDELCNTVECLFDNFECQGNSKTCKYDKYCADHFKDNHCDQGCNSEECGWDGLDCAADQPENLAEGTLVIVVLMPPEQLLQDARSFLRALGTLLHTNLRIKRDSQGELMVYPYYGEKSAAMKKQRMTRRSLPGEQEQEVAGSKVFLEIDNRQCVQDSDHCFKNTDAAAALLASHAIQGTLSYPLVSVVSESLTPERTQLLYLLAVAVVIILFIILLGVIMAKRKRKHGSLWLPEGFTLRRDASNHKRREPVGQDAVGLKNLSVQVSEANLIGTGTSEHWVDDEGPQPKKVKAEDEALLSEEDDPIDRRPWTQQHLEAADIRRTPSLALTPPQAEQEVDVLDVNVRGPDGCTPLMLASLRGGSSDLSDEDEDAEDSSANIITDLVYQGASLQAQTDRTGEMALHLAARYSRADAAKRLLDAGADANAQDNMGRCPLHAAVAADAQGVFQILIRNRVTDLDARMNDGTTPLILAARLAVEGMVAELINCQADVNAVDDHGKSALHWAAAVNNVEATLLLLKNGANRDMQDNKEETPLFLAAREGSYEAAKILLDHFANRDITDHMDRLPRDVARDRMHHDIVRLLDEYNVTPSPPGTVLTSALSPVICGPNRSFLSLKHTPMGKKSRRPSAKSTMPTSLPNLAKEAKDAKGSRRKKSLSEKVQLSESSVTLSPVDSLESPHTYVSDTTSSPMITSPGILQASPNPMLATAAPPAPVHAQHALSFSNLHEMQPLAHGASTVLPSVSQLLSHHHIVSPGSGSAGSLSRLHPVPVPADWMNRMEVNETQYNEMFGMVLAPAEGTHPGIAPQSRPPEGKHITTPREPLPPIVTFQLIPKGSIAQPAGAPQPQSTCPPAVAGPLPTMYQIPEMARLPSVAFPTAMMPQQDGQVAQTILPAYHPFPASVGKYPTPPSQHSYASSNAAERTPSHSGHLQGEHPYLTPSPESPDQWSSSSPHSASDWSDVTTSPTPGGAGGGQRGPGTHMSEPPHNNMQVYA
Pro-neuregulin-1, membrane-bound isoform (Homo sapiens), sequence (Q02297 whole entry, looked up, the tested form may be a part, canonical isoform): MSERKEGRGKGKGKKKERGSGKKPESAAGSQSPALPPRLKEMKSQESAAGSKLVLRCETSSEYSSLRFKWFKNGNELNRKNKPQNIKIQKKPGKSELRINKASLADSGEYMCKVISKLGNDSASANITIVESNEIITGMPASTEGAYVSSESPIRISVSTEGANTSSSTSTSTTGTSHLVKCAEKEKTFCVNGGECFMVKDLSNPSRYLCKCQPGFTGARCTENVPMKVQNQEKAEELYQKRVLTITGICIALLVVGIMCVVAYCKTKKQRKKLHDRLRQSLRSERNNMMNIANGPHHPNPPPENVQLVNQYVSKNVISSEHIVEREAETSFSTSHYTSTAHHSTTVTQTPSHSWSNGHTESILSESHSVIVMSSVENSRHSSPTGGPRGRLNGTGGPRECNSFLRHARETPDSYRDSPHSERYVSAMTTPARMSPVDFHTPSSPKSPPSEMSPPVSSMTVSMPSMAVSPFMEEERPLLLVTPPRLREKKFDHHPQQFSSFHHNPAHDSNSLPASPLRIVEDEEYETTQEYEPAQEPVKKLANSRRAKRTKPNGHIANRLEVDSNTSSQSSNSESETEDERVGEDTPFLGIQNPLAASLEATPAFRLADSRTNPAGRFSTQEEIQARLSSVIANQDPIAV

Row | SMILES | composite z-score [1] | composite z-score [2] | composite z-score [3] | composite z-score [4] | composite z-score [5] | composite z-score [6] | composite z-score [7] | z-score [8] | composite z-score [9] | composite z-score [10]
1 | COc1ccc([Si](C)(C)[C@@H]2[C@@H](CCO)O[C@]3(C(=O)N(Cc4ccccc4)c4ccccc43)[C@H]2C)cc1 | -0.377 | 0.274 | -0.0692 | 0.351 | 0.216 | -0.01 | 0.501 | 0.377 (inactive) | -0.0439 | -0.0994
2 | COc1cccc([C@@H]2[C@@H](C)CC[C@H]3C(=O)N4[C@H](c5cccc(OC)c5)[C@@H](C)CC[C@H]4C(=O)N23)c1 | -0.197 | 0.683 | -0.0355 | 0.483 | 1.01 | 0.25 | 0.285 | -1.21 (inactive) | 0.0794 | -0.0994
3 | O=C1c2ccccc2[C@@]2(Cc3ccccc3N(CC(F)(F)F)C2=O)[C@H](c2ccc(CO)cc2)N1C1CCCCC1 | -0.2 | 0.438 | -0.0199 | 0.354 | 0.455 | 0.492 | 1.47 | -0.555 (inactive) | -0.415 | -0.0618
4 | C[C@@H]1CC[C@H]2C(=O)N3[C@@H](CC[C@@H](C)[C@@H]3c3cccc(N4CCOCC4)c3)C(=O)N2[C@H]1c1cccc(Br)c1 | -0.0356 | 0.237 | -0.108 | 0.528 | 0.263 | 0.942 | 0.987 | -0.649 (inactive) | 0.166 | 0.0373
5 | O=C1OCC=C[C@H]2OC34C=CCN(Cc5ccccc5)C(=O)[C@H]3N(CCCCCO)C(=O)[C@@H]4[C@@H]12 (stereo not given in full) | 1.67 | -0.0288 | -0.187 | -0.179 | -1.38 | 1.13 | 0.631 | 0.443 (inactive) | -0.594 | -0.216
6 | COCCOC(=O)N1C(=O)[C@@]2(c3cc(C#CC4=CCCCC4)ccc31)[C@H](C(=O)NC[C@H](O)c1ccccc1)[C@H]1C(=O)O[C@H](c3ccccc3)[C@H](c3ccccc3)N1[C@@H]2c1ccccc1OCCO | 0.462 | 0.333 | 0.126 | 0.467 | 1.15 | 0.616 | 1.09 | -0.0011 (inactive) | 0.881 | 0.259
7 | Cc1ccc(N2C(=O)c3ccccc3[C@@H](C(=O)NCc3ccccc3)[C@@H]2c2ccc(CO)cc2)nc1 | 0.462 | 0.205 | -0.128 | -0.741 | -0.272 | -0.161 | 0.908 | -0.702 (inactive) | 0.174 | 0.0807
8 | CCOC(=O)C[C@H]1[C@H](OC(=O)c2ccccc2-c2ccccc2)[C@@H](NC(=O)c2ccc(-c3ccccc3)cc2)c2cc(OCCCO)ccc2N1C(=O)Cc1ccc(OC)cc1 | -0.191 | -0.0021 | -0.0642 | 0.389 | 0.212 | -0.109 | 0.373 | 0.524 (inactive) | 0.437 | -0.0346
9 | C=CCC(OC(C)=O)[C@@H]1[C@@H](N(Cc2ccc(-c3cccc(C(F)(F)F)c3)o2)C(=O)Cc2ccc(F)cc2)c2cc(OCCCO)ccc2N1C(=O)c1ccc(-c2ccccc2)cc1 (stereo not given in full) | 0.142 | -0.0983 | -0.129 | -0.556 | -0.606 | -0.0704 | -0.387 | -0.245 (inactive) | 0.0417 | -0.236
10 | COCC(=C=CC[C@H](O)c1ccc(OCCO)cc1)C[C@H](O)c1ccccn1 | -0.103 | 0.628 | -0.156 | -0.106 | -0.499 | 0.508 | 1.27 | 1.61 (inactive) | -0.192 | -0.134
11 | COCCCNC(=O)[C@@]1(c2ccc([N+](=O)[O-])cc2)CC(=O)N(C2CCCCC2)[C@@H]1c1ccc(CO)cc1 | -1.19 | -0.655 | -0.248 | 0.174 | -0.243 | 0.763 | 1.39 | -0.912 (inactive) | -0.604 | -0.859
12 | NC(=O)[C@H]1[C@@H]2C(=O)O[C@@H](c3ccccc3)[C@@H](c3ccccc3)N2[C@@H](c2ccc(O)cc2)[C@]12C(=O)Nc1ccc(C#CCCO)cc12 | 0.545 | -0.831 | -0.12 | -0.861 | -0.982 | -0.0709 | 1.12 | -0.89 (inactive) | -0.605 | -0.251
13 | CC(C)(C)OC(=O)CC[C@@]1(C(=O)NCc2ccccc2)N=C(c2ccc(OCCCO)cc2)O[C@@H]1c1ccccc1 | 0.844 | 1.96 | 0.0096 | 0.0922 | 1.24 | 1.5 | 1.27 | -2.49 (inactive) | 1.14 | -0.304
14 | O=C(O)[C@@H]1Cc2c([nH]c3ccccc23)[C@@H](c2ccccc2)N1 | -0.675 | -0.15 | -0.109 | 0.35 | 0.464 | 0.144 | 0.125 | -0.608 (inactive) | 0.084 | -0.0522
15 | C=CC[C@@]1(C(=O)NCC(O)CO)N=C(c2ccc(OCCCO)cc2)O[C@@H]1c1ccccc1CN=[N+]=[N-] (stereo not given in full) | 0.325 | 0.674 | -0.11 | -0.355 | 0.13 | 1.79 | 1.23 | -2.68 (inactive) | 0.966 | -0.236
16 | C=CCC(OC(C)=O)[C@@H]1[C@@H](N(Cc2ccc(-c3ccccc3)cc2)C(=O)c2ccc(C)cc2)c2cc(OCCCO)ccc2N1C(=O)c1ccc(-c2ccccc2)cc1 (stereo not given in full) | -0.0264 | -0.192 | -0.006 | 0.0126 | -0.245 | -0.0564 | -0.538 | -2.08 (inactive) | 0.186 | -0.405
17 | CO[C@H]1O[C@H](CO)[C@@H](OC(=O)Nc2ccc3c(c2)OCO3)[C@H](OC(=O)Nc2ccccc2)[C@@H]1OC(=O)Nc1ccccc1 | -0.214 | 0.215 | 0.0654 | 0.949 | -0.0622 | 1.27 | 1.29 | -1.6 (inactive) | 0.188 | -0.0994
18 | O=C1O[C@H](c2ccccc2)[C@H](c2ccccc2)N2[C@H]1[C@@H](C(=O)NC[C@H](O)c1ccccc1)[C@]1(C(=O)Nc3ccc(C#CC4(O)CCCCCC4)cc31)[C@H]2c1ccc(OCCO)cc1 | 0.247 | 0.634 | 0.0589 | 0.577 | 1.19 | 1.02 | 1.24 | 1.04 (inactive) | 0.388 | 0.0024
19 | CO[C@H]1COC(=O)[C@@H](Cc2ccccc2)NC(=O)[C@@H](C)COC(=O)CC=C[C@@H]1C | -0.533 | 0.806 | -0.142 | -0.0799 | -0.172 | -0.923 | -0.294 | 0.0824 (inactive) | -0.0629 | -0.0994
20 | CCc1cccc(NC(=O)O[C@H]2[C@H](OC(=O)Nc3ccccc3)[C@@H](OC(=O)Nc3ccccc3)[C@@H](OC)O[C@@H]2CO)c1 | -0.0679 | 0.624 | 0.216 | 1.17 | 1.08 | 1.76 | 1.39 | 0.825 (inactive) | 0.891 | -0.0831
21 | CCOC(=O)C1=CC[C@@H](c2ccc(-c3ccc(OCc4ccccc4)cc3)c(OC)c2)N(S(=O)(=O)c2ccc(C)cc2)[C@H]1c1ccccc1 | -0.216 | 0.448 | 0.0188 | 0.668 | 1.49 | 1.36 | 0.952 | 0.141 (inactive) | 0.9 | 0.314
22 | CO[C@H]1COC(=O)[C@@H](C)COC(=O)[C@H](Cc2ccccc2)NC(=O)CC=C[C@H]1C | -0.678 | 0.995 | -0.107 | 0.131 | -0.26 | -0.323 | -0.703 | -0.117 (inactive) | 0.267 | 0.0216
23 | C[C@@H]1NC(=O)[C@H](Cc2ccccc2)NC(=O)[C@@]23C(=O)N[C@@H](Cc4ccccc4)C2[C@H](C)[C@@]2(C)O[C@H]2C3/C=C/C/C=C\CNC1=O (stereo not given in full) | -0.191 | -0.0483 | -0.111 | 0.0009 | -0.315 | -0.318 | -0.603 | -0.225 (inactive) | -0.784 | 0.122
24 | C#CCCCON=C1C[C@@H](O)[C@@H](O)[C@@H]2[C@@H]3C(=O)N(Cc4ccc5c(c4)OCO5)C(=O)[C@@H]3CC[C@@H]12 | -0.158 | -0.022 | -0.0684 | 0.456 | 0.204 | 0.166 | 0.562 | -0.177 (inactive) | 0.351 | 0.0695
25 | CCCC=C(CCC)[C@@H](NS(=O)(=O)c1ccc(-c2ccccc2)cc1)c1ccc(C(=O)OC)cc1 | 0.184 | -0.337 | -0.0363 | -0.198 | 0.268 | -0.33 | -0.656 | 1.55 (inactive) | -0.212 | -0.0994

— PubChem BioAssay
